Screening results as filed in PubChem.
Coupling enz – qHTS Assay for Inhibitors of Fructose-1,6-bisphosphate Aldolase from Giardia Lamblia: Coupling assay counterscreen; activity change, negative = inhibition, % at 58.2 µM, hits read low; coupling enzyme system counterscreen, AmpLite Red fluorescence; 0.67% of 290,000 active; in the data active = activity change below about -30%
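Activity here indicates interference with the coupling reaction, not aldolase inhibition. Compounds at 57.5 uM final met coupling enzymes for 10 min at RT; substrate and AmpLite Red detection followed, with a 525/598 nm fluorescence read after 20 min.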
KCNH2 3.1 block – qHTS for Inhibitors of KCHN2 3.1: Mutant qHTS | Potassium voltage-gated channel subfamily H member 2, brain isoform KCNH2 3.1 (human) | U2OS KCNH2 3.1, thallium flux FluxOr; hits give low values | activity change, % (tested at about 1.8 µM) | 0.95% of 340,000 active;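 active = maximum activity change below -70%; inconclusive = maximum activity change from -70% to -50%; inactive = maximum activity change above -50%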;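 note: thallium influx rate constant from kinetic fluorescence after stimulation buffer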
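Thallium flux via FluxOr fluorescence (Red40 quencher, 45 min loading) in U2OS cells virally expressing the KCNH2 3.1 isoform (1.77 x 10^8 /mL virus, overnight at 37 C). Rate constants from 2-min kinetic reads post-stimulation, normalised to positive and negative controls.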
hERG WT inh – qHTS for Inhibitors of KCHN2 3.1: Wildtype qHTS | Voltage-gated inwardly rectifying potassium channel KCNH2 (Homo sapiens), Q12809 | activity change, % at 1.84 µM | 0.37% of 340,000 active | U2OS, BacMam KCNH2, thallium flux FluxOr; hits give low values;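 active = maximum activity change below -70%; inconclusive = maximum activity change between -70% and -50%; inactive = maximum activity change above -50%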
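U2OS cells were transduced with wild-type KCNH2 virus (2.03 x 10^8 / mL) for 4 h at room temperature, then cultured overnight at 37 C. Thallium flux was read with FluxOr dye. Rate constants were normalized to DMSO controls.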
USP1-UAF1 inh – Inhibitors of USP1/UAF1: Primary Screen. Ubiquitin carboxyl-terminal hydrolase 1 (Homo sapiens), O94782. recombinant USP1/UAF1, Ub-Rhodamine cleavage fluorescence. Potency, µM (highest dose often 57.1 µM), most hits filed as inhibitors. 0.23% of 390,000 active. AID 743255, 2014; active = well fitted inhibition curve with a large enough effect; inconclusive = small, poorly fitted or top-dose-only effect; inactive = no such curve, though single readings can be large or run the other way; note: nearly all actives have a fitted effect of over 60% in size
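1 nM enzyme complex + cpd, 15 min RT; start with Ub-Rho 150nM final; kinetic fluorescence ex 480/em 540, 6 reads q60 s. Buffer 50mM HEPES pH 7.8, 0.5mM EDTA, 0.1 mg/ml BSA, 1mM TCEP, 0.01% Tween-20.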
Giardia killer – Small Molecules that selectively kill Giardia lamblia: qHTS | Giardia lamblia trophozoite viability | 0.15% of 340,000 active | activity change, % at 7.66 µM, hits read low; in the data active = activity change below about -80%; inconclusive = between about -30% and that limit;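 note: parasites exposed to compound for two days anaerobically before the ATP read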
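Trophozoites 100 cells/well + cpd; 48 hrs, 37 deg C, anaerobic. ATPLite 1-Step added, 15-30 min RT, luminescence read (ATP-based viability).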
Each line names hits and unclear results; the compound was inactive in the other large screens. Sampled rows, rich in hits. Any-hit rate of the full collection: about 1.7%.

O=C(CCC1CCCN(C(=O)c2cc3ccccc3o2)C1)NCc1ccc(F)c(F)c1 (configuration not stated)	none (no result: Coupling enz)
CCN(CC(=O)Nc1ccc(OC(F)F)cc1)C1CCCCC1	KCNH2 3.1 block -92.0
CCOC(=O)N1CCc2c(sc(NCc3sccc3C)c2C(=O)Nc2ccc(OC)cc2OC)C1	none (no result: Coupling enz, KCNH2 3.1 block, hERG WT inh, Giardia killer)
Cc1ccc(Cn2c(SCCN3CCCCC3)nc3c2c(=O)[nH]c(=O)n3C)cc1	KCNH2 3.1 block -95
Cc1ccc(N2C(=O)c3oc4cc(C)c(C)cc4c(=O)c3C2c2cccc(O)c2)nc1 (configuration not stated)	none (no result: Coupling enz, KCNH2 3.1 block, hERG WT inh, Giardia killer)
O=[N+]([O-])c1ccc(Sc2cccc[n+]2[O-])c2nonc12	Coupling enz -80, USP1-UAF1 inh inconclusive
CCCC(=O)NC1=C(Cl)C(=O)c2ccccc2C1=O	USP1-UAF1 inh 17.8µM (no result: Coupling enz)
CCCCOP(=O)(c1ccc(N(C)C)cc1)C(Nc1ccccc1)c1ccccc1 (configuration not stated)	KCNH2 3.1 block -95
C=C1N(C)c2cc([N+](=O)[O-])c(N)cc2C1(C)C	Coupling enz -41
COc1ccc(CCNC(=O)CSc2cc(=O)[nH]c(N)n2)cc1OC	none
O=C(Nc1ccc2[nH]ccc2c1)c1ccc(F)cc1	Giardia killer -83
Cc1cccc(N2CCN(CC(O)COc3ccc(Cl)cc3)CC2)c1 (configuration not stated)	KCNH2 3.1 block -79
O=C(CSc1nnc(-c2cccnc2)n1CCN1CCCCC1)Nc1cccc(Cl)c1	KCNH2 3.1 block -87
O=C1C(Cl)=C(NCCN2CCCCC2)C(=O)c2ccccc21	Coupling enz -37.3, USP1-UAF1 inh 17.8µM
COc1ccc(OC)c(CCNC(=O)CSc2ccsc2[N+](=O)[O-])c1	Giardia killer inconclusive
CC(Oc1ccc(F)cc1)C(=O)Nc1cccc(-c2nn[nH]n2)c1 (configuration not stated)	hERG WT inh -86
Cc1ccc(CCNC(=O)C23CN(Cc4ccccc4)CC2C(c2cccc([N+](=O)[O-])c2)=NO3)cc1 (configuration not stated)	none
COC(=O)c1ccc(C23CC4(C2)[C@H](CN(CC2CCCCC2)[C@@H]4c2ccccc2)C3c2ccc(Cl)nc2)cc1 (some centres not stated)	none
O=C(CN1CCN(Cc2ccc(F)cc2)CC1)Nc1nc2ccccc2s1	KCNH2 3.1 block -74
C=CCN1C=CC(=C/C=C(/C#N)C(=O)OCC)C=C1	USP1-UAF1 inh 28µM
CC(=O)Nc1ccc(S(=O)(=O)NCCC(=O)Nc2cccc(Cl)c2)cc1	none
O=C(Cn1cnc2ccccc2c1=O)Nc1nc2ccccc2s1	KCNH2 3.1 block -97
CC(C)C1=C2OC(N)=C(C#N)C(C#N)=C2C(C)CC1 (configuration not stated)	Coupling enz -39.0, USP1-UAF1 inh inconclusive
Cc1cc(O)c(C=O)c2c1C(=O)Oc1c(C)c(O)c3c(c1O2)C(O)OC3=O (configuration not stated)	none (no result: KCNH2 3.1 block, hERG WT inh, USP1-UAF1 inh, Giardia killer)
Cc1ccc2c(C)c(C(=O)N3CCC(C(N)=O)(N4CCCCC4)CC3)oc2c1C	none (no result: Coupling enz, Giardia killer)
O=C(Nc1ccc(F)cc1F)N1CCCN(c2ccc([N+](=O)[O-])cn2)CC1	none
CCOc1ccccc1NC(=O)CCc1c(C)nc2c3cccnc3nn2c1C	none (no result: Coupling enz, KCNH2 3.1 block, hERG WT inh, Giardia killer)
CC(=O)N(C)c1ccc(OCC(O)Cn2c3ccc(Cl)cc3c3cc(Cl)ccc32)cc1 (configuration not stated)	hERG WT inh -76
COc1ccc(CN2CCCC(C(=O)c3ccc(Cl)cc3)C2)cc1Cn1cccn1 (configuration not stated)	KCNH2 3.1 block -96.4, hERG WT inh -106.5
CCN(CC)S(=O)(=O)c1ccc(S(=O)(=O)N2CCCC2)cc1	none
CCOCCCN(CCC#N)S(=O)(=O)c1ccc(S(=O)(=O)N2CCCC2)cc1	hERG WT inh -82
O=C(Nc1cccc(S(=O)(=O)N2CCCCC2)c1)c1ccc([N+](=O)[O-])o1	Giardia killer -96.1
N#Cc1ccccc1NC(=O)CSc1nc(-c2ccccc2)cc(C(F)(F)F)c1C#N	none (no result: Coupling enz, KCNH2 3.1 block, hERG WT inh, Giardia killer)
CC(=O)c1cc(C)ccc1OC(=O)CN1C(=O)c2ccccc2C1=O	none
COC(=O)c1ccc(-c2noc(CN(C)CCC3CCCCO3)n2)cc1 (configuration not stated)	Coupling enz -55.3
COc1ccc(-c2nnc(C3CCN(S(=O)(=O)c4cccc(Cl)c4)CC3)o2)cc1	none (no result: Coupling enz, KCNH2 3.1 block, hERG WT inh, Giardia killer)
NC(=O)c1cccn1Cc1ccccc1Cl	hERG WT inh -301.4
Cn1c2c(c(=O)n(C)c1=O)[C@@]1(C(=O)Nc3ccccc31)C(C#N)=C(N)O2	Coupling enz -50
N#Cc1ccccc1/C=N/Nc1nc(-c2ccccc2)c2cc(Br)ccc2n1	none
Cc1ccc(NC2=C(Cl)C(=O)c3ccccc3C2=O)cc1	none
CCOC(=O)c1c(C)n(-c2ccccc2)c2ccc(OC(=O)c3ccccc3)cc12	none (no result: Coupling enz, KCNH2 3.1 block, hERG WT inh, Giardia killer)
Oc1ccc(N=Nc2ccc3c(c2)OCCO3)c(O)c1	hERG WT inh -73
COn1c(C)c(C)c2c3nonc3ccc21	Coupling enz -39.2, USP1-UAF1 inh inconclusive
CCc1ccc(CN(C)C(=O)CC2C(=O)NCCN2Cc2ccoc2)cc1 (configuration not stated)	KCNH2 3.1 block -84.7
O=C(Cc1ccc(F)cc1)Nc1nnc(SCC(=O)N2CCCCC2)s1	none
COc1cc(C(=O)NNC(=O)c2ccccc2OCc2c(C)noc2C)cc(OC)c1OC	KCNH2 3.1 block -87 (no result: Coupling enz)
O=C1Nc2cc(C(=O)NCCCN3CCCC3)ccc2S/C1=C\c1ccccc1	none
CC(=O)c1cccc(NC(=O)CC2CCCC2)c1	none
CSC1=NSC2=NC(=O)/C(=C\c3cccs3)C(=N)N12	none
OC1CCN(CC(O)C(F)(F)F)CC1 (configuration not stated)	KCNH2 3.1 block -102
COc1ccc(Cn2c(=O)[nH]c3cc(C(=O)N4CCN(c5ccccc5OC)CC4)ccc3c2=O)cc1	none
